Test results reported in the supplement of paper PMC4466140.

Molecular target: ScBbc1
Experiment: SPOT peptide array binding signal intensity (averaged, normalized) (arbitrary units (background-subtracted, floor 0; scale differs between SH3 domains)); higher = stronger binding of the SH3 domain to the peptide
Summary of the method: (§1)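 Binding signal refers to normalized, background-subtracted spot intensity averaged over replicates, expressed in arbitrary units that differ between domains. GST-fused SH3 domains from four yeast species were incubated at 10 μg/ml overnight at 4°C on cellulose membranes of synthetic 15-mer peptides with cysteines replaced by serines. Bound protein was detected with anti-GST antibody, an HRP anti-mouse secondary and luminol, and quantified with Genespotter.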

| Binder | SPOT peptide array binding signal intensity |
| --- | --- |
| EVTPKVPERPSRRKT | 2080 |

Molecular target: ScBem1-D1
Experiment: as above
Summary of the method: as §1

| Binder | SPOT peptide array binding signal intensity |
| --- | --- |
| EVTPKVPERPSRRKT | 10 |

Molecular target: ScBzz1-D1
Experiment: as above
Summary of the method: as §1

| Binder | SPOT peptide array binding signal intensity |
| --- | --- |
| EVTPKVPERPSRRKT | 57.5 |

Molecular target: ScBzz1-D2
Experiment: as above
Summary of the method: as §1

| Binder | SPOT peptide array binding signal intensity |
| --- | --- |
| EVTPKVPERPSRRKT | 11.8 |

Molecular target: ScCyk3
Experiment: as above
Summary of the method: as §1

| Binder | SPOT peptide array binding signal intensity |
| --- | --- |
| EVTPKVPERPSRRKT | 1.53e-05 |

Molecular target: ScFus1
Experiment: as above
Summary of the method: as §1

| Binder | SPOT peptide array binding signal intensity |
| --- | --- |
| EVTPKVPERPSRRKT | 5 |

Molecular target: ScHof1
Experiment: as above
Summary of the method: as §1

| Binder | SPOT peptide array binding signal intensity |
| --- | --- |
| EVTPKVPERPSRRKT | 11.5 |

Molecular target: ScHse1
Experiment: as above
Summary of the method: as §1

| Binder | SPOT peptide array binding signal intensity |
| --- | --- |
| EVTPKVPERPSRRKT | ≤ 0 |

Molecular target: ScLsb1
Experiment: as above
Summary of the method: as §1

| Binder | SPOT peptide array binding signal intensity |
| --- | --- |
| EVTPKVPERPSRRKT | 842 |

Molecular target: ScLsb2
Experiment: as above
Summary of the method: as §1

| Binder | SPOT peptide array binding signal intensity |
| --- | --- |
| EVTPKVPERPSRRKT | 508 |

Molecular target: ScLsb3
Experiment: as above
Summary of the method: as §1

| Binder | SPOT peptide array binding signal intensity |
| --- | --- |
| EVTPKVPERPSRRKT | 6280 |

Molecular target: ScLsb4
Experiment: as above
Summary of the method: as §1

| Binder | SPOT peptide array binding signal intensity |
| --- | --- |
| EVTPKVPERPSRRKT | 5280 |

Molecular target: ScMyo3
Experiment: as above
Summary of the method: as §1

| Binder | SPOT peptide array binding signal intensity |
| --- | --- |
| EVTPKVPERPSRRKT | 1.5 |

Molecular target: ScMyo5
Experiment: as above
Summary of the method: as §1

| Binder | SPOT peptide array binding signal intensity |
| --- | --- |
| EVTPKVPERPSRRKT | ≤ 0 |

Molecular target: ScNbp2
Experiment: as above
Summary of the method: as §1

| Binder | SPOT peptide array binding signal intensity |
| --- | --- |
| EVTPKVPERPSRRKT | 270 |

Molecular target: ScPex13
Experiment: as above
Summary of the method: as §1

| Binder | SPOT peptide array binding signal intensity |
| --- | --- |
| EVTPKVPERPSRRKT | 1490 |

Molecular target: ScRvs167
Experiment: as above
Summary of the method: as §1

| Binder | SPOT peptide array binding signal intensity |
| --- | --- |
| EVTPKVPERPSRRKT | 924 |

Molecular target: ScSho1
Experiment: as above
Summary of the method: as §1

| Binder | SPOT peptide array binding signal intensity |
| --- | --- |
| EVTPKVPERPSRRKT | 28.5 |

Molecular target: ScSla1-D1-D2
Experiment: as above
Summary of the method: as §1

| Binder | SPOT peptide array binding signal intensity |
| --- | --- |
| EVTPKVPERPSRRKT | 2340 |

Molecular target: ScSla1-D3
Experiment: as above
Summary of the method: as §1

| Binder | SPOT peptide array binding signal intensity |
| --- | --- |
| EVTPKVPERPSRRKT | 69.4 |

Molecular target: SpAbp1-D1
Experiment: as above
Summary of the method: as §1

| Binder | SPOT peptide array binding signal intensity |
| --- | --- |
| EVTPKVPERPSRRKT | 130 |

Molecular target: SpBbc1
Experiment: as above
Summary of the method: as §1

| Binder | SPOT peptide array binding signal intensity |
| --- | --- |
| EVTPKVPERPSRRKT | 1260 |

Molecular target: SpBzz1-D1
Experiment: as above
Summary of the method: as §1

| Binder | SPOT peptide array binding signal intensity |
| --- | --- |
| EVTPKVPERPSRRKT | 514 |

Molecular target: SpBzz1-D2
Experiment: as above
Summary of the method: as §1

| Binder | SPOT peptide array binding signal intensity |
| --- | --- |
| EVTPKVPERPSRRKT | ≤ 0 |

Molecular target: SpCyk3
Experiment: as above
Summary of the method: as §1

| Binder | SPOT peptide array binding signal intensity |
| --- | --- |
| EVTPKVPERPSRRKT | 0.75 |

Molecular target: SpHof1
Experiment: as above
Summary of the method: as §1

| Binder | SPOT peptide array binding signal intensity |
| --- | --- |
| EVTPKVPERPSRRKT | 25.4 |

Molecular target: SpHof1-2
Experiment: as above
Summary of the method: as §1

| Binder | SPOT peptide array binding signal intensity |
| --- | --- |
| EVTPKVPERPSRRKT | 74.4 |

Molecular target: SpHof1-3
Experiment: as above
Summary of the method: as §1

| Binder | SPOT peptide array binding signal intensity |
| --- | --- |
| EVTPKVPERPSRRKT | 73.8 |

Molecular target: SpHse1
Experiment: as above
Summary of the method: as §1

| Binder | SPOT peptide array binding signal intensity |
| --- | --- |
| EVTPKVPERPSRRKT | 51.2 |

Molecular target: SpLsb1
Experiment: as above
Summary of the method: as §1

| Binder | SPOT peptide array binding signal intensity |
| --- | --- |
| EVTPKVPERPSRRKT | 1550 |

Molecular target: SpLsb4
Experiment: as above
Summary of the method: as §1

| Binder | SPOT peptide array binding signal intensity |
| --- | --- |
| EVTPKVPERPSRRKT | 6800 |

Molecular target: SpMyo1
Experiment: as above
Summary of the method: as §1

| Binder | SPOT peptide array binding signal intensity |
| --- | --- |
| EVTPKVPERPSRRKT | 4.25 |

Molecular target: SpNbp2
Experiment: as above
Summary of the method: as §1

| Binder | SPOT peptide array binding signal intensity |
| --- | --- |
| EVTPKVPERPSRRKT | 9.5 |

Molecular target: SpPex13
Experiment: as above
Summary of the method: as §1

| Binder | SPOT peptide array binding signal intensity |
| --- | --- |
| EVTPKVPERPSRRKT | ≤ 0 |

Molecular target: SpRvs167
Experiment: as above
Summary of the method: as §1

| Binder | SPOT peptide array binding signal intensity |
| --- | --- |
| EVTPKVPERPSRRKT | 1310 |

Molecular target: SpSla1-D1-D2
Experiment: as above
Summary of the method: as §1

| Binder | SPOT peptide array binding signal intensity |
| --- | --- |
| EVTPKVPERPSRRKT | 48.5 |

Molecular target: SpSla1-D3
Experiment: as above
Summary of the method: as §1

| Binder | SPOT peptide array binding signal intensity |
| --- | --- |
| EVTPKVPERPSRRKT | 2 |
